# Reference: article PMC7862700, “An all-to-all approach to the identification of sequence-specific readers for epigenetic DNA modifications on cytosine”
# Columns and labels:
# Assay in all cases: DAPPL (digital affinity profiling via proximity ligation, sequencing); 10 mM Tris-HCl pH 7.5, 50 mM NaCl, 1 mM DTT, 4% glycerol, room temperature, 30 min; GST-TFs on glutathione beads, 16-mer random dsDNA library, 0.1% formaldehyde crosslink after washing; high values mean tight binding
# FLI1 = biological target: T1, FLI1 (Homo sapiens, UniProt Q01543 1-452); settings: protein: recombinant; tags: N-terminal GST; dsDNA, one strand shown
# T1 sequence: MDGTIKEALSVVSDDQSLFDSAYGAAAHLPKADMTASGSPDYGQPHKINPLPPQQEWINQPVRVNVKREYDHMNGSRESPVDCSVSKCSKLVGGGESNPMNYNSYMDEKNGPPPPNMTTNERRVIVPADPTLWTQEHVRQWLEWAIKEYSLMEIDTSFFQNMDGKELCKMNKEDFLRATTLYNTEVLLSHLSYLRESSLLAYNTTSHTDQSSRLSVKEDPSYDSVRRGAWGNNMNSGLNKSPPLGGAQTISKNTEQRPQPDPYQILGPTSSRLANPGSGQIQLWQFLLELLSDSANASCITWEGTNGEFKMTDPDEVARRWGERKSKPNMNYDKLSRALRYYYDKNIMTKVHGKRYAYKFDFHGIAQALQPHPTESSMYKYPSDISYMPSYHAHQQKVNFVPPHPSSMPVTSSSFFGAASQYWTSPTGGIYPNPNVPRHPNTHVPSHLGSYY
# How it was run: (§1)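 Human transcription factors carrying a GST fusion were produced in yeast, bound to glutathione beads, tagged with DNA barcodes and pooled together with a tag-only sample. Each pool was held with 200 nmole of a random double-stranded 16-mer DNA library in Tris/NaCl/DTT/glycerol buffer for 30 min at room temperature, then washed, crosslinked in 0.1% formaldehyde, proximity-ligated with BsaI/T4 ligase (1 h, 37 °C), PCR-amplified and sequenced on an Illumina NextSeq500. Binding signal is the read frequency of each hexamer for a given factor divided by its frequency in the tag-only sample.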
# ELK1 = biological target: T2, ELK1 (Homo sapiens, UniProt P19419 1-428); settings: protein: recombinant; tags: N-terminal GST; dsDNA, one strand shown
# T2 sequence: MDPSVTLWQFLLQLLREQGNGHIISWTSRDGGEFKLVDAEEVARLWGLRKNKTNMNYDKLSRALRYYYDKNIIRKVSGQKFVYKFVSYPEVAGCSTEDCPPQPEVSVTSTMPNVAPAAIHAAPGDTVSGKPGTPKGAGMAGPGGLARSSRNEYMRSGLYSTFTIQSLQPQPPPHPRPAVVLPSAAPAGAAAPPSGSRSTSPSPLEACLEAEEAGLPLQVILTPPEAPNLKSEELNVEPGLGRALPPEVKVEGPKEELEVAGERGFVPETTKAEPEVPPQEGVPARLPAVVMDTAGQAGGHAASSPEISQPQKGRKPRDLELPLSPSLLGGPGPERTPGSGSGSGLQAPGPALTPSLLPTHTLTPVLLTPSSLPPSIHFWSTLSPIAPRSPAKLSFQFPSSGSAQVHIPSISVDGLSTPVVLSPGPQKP
# How it was run: as §1
# ELF1 = ELF1 (Homo sapiens, UniProt P32519 1-619); settings: protein: recombinant; tags: N-terminal GST; dsDNA, one strand shown
# Chain of ELF1 (P32519 whole entry): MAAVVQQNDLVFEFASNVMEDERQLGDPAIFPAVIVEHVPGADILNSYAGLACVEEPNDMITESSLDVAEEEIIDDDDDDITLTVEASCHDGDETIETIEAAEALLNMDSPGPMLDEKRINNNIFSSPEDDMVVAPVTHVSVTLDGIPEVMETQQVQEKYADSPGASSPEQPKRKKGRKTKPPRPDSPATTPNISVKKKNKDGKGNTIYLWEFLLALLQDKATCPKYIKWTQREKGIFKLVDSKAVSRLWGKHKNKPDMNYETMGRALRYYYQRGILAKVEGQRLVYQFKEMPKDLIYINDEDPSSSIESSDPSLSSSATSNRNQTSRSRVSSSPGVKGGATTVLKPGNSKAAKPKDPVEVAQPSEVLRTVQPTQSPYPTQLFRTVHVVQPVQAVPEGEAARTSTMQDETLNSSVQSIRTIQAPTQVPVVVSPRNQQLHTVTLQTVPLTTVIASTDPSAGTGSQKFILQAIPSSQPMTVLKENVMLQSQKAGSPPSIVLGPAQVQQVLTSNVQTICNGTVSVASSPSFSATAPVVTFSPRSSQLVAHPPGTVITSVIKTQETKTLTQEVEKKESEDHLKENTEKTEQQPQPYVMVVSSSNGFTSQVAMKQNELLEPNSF
# How it was run: as §1
# EHF = biological target: T3, EHF (Homo sapiens, UniProt Q9NZC4 1-300); settings: protein: recombinant; tags: N-terminal GST; dsDNA, one strand shown
# T3 sequence: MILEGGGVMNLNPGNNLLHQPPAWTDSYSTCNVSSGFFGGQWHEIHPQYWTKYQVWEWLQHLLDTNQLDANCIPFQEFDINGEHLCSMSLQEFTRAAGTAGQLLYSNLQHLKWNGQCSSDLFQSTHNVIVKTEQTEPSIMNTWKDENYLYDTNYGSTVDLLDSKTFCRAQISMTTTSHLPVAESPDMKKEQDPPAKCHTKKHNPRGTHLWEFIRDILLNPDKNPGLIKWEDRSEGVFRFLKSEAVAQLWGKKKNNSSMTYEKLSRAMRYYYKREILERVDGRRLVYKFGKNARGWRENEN
# How it was run: as §1
# SPI1 = SPI1 (Homo sapiens, UniProt P17947 1-270); settings: protein: recombinant; tags: N-terminal GST; dsDNA, one strand shown
# How it was run: as §1
# FEV = biological target: T4, FEV (Homo sapiens, UniProt Q99581 1-238); settings: protein: recombinant; tags: N-terminal GST; dsDNA, one strand shown
# T4 sequence: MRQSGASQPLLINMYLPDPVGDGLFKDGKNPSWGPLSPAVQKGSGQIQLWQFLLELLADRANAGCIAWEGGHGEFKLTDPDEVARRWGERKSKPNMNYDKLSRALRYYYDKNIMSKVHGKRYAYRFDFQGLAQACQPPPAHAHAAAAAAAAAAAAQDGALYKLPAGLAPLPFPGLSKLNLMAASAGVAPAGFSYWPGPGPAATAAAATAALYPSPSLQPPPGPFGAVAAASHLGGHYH
# How it was run: as §1
# ETV5 = ETV5 (Homo sapiens, UniProt P41161 1-510); settings: protein: recombinant; tags: N-terminal GST; dsDNA, one strand shown
# Chain of ETV5 (P41161 whole entry): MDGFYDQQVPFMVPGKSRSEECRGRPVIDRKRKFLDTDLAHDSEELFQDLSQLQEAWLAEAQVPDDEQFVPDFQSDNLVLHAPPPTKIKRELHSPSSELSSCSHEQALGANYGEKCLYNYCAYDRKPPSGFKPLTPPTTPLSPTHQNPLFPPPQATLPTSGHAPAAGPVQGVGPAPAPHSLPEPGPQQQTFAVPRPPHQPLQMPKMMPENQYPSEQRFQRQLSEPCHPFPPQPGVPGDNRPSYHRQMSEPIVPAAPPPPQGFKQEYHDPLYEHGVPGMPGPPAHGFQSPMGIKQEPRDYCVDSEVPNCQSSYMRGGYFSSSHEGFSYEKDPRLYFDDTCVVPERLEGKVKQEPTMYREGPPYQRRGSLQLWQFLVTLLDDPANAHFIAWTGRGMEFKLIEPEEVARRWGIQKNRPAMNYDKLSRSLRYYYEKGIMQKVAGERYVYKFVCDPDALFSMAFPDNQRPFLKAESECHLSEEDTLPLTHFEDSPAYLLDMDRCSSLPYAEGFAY
# How it was run: as §1
# HSF1 = HSF1 (Homo sapiens, UniProt Q00613 1-529); settings: protein: recombinant; tags: N-terminal GST; chain copies: 3; dsDNA, one strand shown
# Chain of HSF1 (Q00613 whole entry): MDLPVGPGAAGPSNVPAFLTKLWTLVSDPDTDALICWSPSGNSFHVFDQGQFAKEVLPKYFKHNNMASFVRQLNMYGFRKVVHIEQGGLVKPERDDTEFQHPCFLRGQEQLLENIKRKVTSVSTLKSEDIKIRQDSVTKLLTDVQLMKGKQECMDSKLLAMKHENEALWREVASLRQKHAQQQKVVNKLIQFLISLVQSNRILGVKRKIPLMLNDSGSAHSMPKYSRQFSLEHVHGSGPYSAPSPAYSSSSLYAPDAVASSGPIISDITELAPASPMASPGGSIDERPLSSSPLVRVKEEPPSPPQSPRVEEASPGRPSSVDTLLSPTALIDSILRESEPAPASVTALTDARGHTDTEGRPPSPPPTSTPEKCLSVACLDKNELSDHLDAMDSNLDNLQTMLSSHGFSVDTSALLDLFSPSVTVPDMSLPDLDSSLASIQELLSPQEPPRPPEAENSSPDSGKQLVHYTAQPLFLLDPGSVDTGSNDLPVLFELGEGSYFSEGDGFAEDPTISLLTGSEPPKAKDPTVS
# How it was run: as §1
# SPIC = biological target: T5, SPIC (Homo sapiens, UniProt Q8N5J4 1-248); settings: protein: recombinant; tags: N-terminal GST; dsDNA, one strand shown
# T5 sequence: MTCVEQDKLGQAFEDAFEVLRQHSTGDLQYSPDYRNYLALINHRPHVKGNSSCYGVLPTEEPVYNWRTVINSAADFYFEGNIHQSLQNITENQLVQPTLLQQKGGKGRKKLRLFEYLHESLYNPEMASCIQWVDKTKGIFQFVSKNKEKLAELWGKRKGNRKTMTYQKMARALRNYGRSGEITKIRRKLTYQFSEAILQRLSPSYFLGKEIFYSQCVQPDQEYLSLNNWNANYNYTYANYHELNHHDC
# How it was run: as §1
# ELF4 = ELF4 (Homo sapiens, UniProt Q99607 1-663); settings: protein: recombinant; tags: N-terminal GST; dsDNA, one strand shown
# Chain of ELF4 (Q99607 whole entry): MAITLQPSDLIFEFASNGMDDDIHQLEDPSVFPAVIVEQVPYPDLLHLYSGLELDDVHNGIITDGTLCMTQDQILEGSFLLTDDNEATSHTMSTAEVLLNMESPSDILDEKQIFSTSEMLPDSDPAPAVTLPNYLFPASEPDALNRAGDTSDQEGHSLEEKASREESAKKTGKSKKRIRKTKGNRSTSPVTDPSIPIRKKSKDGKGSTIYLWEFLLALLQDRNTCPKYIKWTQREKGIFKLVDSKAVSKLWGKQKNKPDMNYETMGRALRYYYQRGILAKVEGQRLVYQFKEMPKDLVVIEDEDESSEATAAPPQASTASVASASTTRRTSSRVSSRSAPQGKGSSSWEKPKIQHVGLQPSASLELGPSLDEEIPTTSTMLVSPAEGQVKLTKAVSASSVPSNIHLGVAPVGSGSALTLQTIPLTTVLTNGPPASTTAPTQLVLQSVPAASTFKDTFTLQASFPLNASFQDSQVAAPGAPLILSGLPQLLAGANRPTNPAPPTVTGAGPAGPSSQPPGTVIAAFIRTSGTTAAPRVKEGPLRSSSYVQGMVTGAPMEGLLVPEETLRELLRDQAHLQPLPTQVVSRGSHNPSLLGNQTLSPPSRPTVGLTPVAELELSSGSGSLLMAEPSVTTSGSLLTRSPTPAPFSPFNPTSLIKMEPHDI
# How it was run: as §1
# ELK4 = biological target: T6, ELK4 (Homo sapiens, UniProt P28324-2 1-405); settings: protein: recombinant; tags: N-terminal GST; dsDNA, one strand shown
# T6 sequence: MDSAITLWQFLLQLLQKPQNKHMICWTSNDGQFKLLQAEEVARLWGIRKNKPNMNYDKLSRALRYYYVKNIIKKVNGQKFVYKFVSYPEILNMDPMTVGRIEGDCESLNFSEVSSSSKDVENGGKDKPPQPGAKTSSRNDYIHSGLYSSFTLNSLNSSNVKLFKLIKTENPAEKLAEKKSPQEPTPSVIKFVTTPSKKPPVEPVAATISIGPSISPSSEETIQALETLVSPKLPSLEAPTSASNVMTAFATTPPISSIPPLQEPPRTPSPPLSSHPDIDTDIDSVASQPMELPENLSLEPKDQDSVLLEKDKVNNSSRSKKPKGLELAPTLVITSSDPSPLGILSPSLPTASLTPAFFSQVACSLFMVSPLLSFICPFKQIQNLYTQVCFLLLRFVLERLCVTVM
# How it was run: as §1
# ETV2 = biological target: T7, ETV2 (Homo sapiens, UniProt O00321 1-342); settings: protein: recombinant; tags: N-terminal GST; dsDNA, one strand shown
# T7 sequence: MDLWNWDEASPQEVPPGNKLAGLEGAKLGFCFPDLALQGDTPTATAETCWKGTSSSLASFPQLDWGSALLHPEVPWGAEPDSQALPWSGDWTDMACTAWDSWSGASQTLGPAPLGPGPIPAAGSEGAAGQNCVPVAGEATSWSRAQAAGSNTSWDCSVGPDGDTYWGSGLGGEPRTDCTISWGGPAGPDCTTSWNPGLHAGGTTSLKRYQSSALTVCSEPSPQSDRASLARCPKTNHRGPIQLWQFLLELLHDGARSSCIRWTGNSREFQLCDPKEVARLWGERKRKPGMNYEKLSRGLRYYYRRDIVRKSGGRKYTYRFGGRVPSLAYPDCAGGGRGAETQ
# How it was run: as §1
# ELF3 = biological target: T8, ELF3 (Homo sapiens, UniProt P78545 1-371); settings: protein: recombinant; tags: N-terminal GST; dsDNA, one strand shown
# T8 sequence: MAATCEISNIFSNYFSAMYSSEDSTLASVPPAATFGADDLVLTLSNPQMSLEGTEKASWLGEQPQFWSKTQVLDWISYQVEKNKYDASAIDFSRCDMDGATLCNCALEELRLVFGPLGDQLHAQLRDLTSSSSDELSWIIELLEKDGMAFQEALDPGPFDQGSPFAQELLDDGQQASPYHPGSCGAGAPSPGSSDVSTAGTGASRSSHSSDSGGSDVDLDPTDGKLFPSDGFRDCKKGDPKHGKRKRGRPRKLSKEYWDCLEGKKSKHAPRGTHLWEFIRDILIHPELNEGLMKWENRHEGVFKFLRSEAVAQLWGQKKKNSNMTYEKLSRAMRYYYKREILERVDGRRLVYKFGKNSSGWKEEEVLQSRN
# How it was run: as §1
# ETV1 = ETV1 (Homo sapiens, UniProt P50549 1-477); settings: protein: recombinant; tags: N-terminal GST; dsDNA, one strand shown
# Chain of ETV1 (P50549 whole entry): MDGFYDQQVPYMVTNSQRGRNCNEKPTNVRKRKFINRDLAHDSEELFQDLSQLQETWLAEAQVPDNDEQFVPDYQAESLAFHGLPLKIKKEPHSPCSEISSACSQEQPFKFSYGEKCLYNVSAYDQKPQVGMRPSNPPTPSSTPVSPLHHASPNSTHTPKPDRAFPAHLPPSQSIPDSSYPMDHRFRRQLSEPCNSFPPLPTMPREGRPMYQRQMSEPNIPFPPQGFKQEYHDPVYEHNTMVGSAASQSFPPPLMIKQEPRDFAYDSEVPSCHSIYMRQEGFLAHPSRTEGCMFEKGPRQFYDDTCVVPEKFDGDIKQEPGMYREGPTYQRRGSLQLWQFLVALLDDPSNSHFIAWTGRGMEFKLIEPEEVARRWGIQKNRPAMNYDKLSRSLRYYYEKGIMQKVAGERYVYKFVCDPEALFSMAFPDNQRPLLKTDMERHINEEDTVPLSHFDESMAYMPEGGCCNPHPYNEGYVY
# How it was run: as §1
sequence,measurement,setting,value
TGAAAA,binding signal,FLI1,"1.06 fold enrichment (6-mer frequency, TF over GST control)"
same,binding signal,ELK1,"1.03 fold enrichment (6-mer frequency, TF over GST control)"
same,binding signal,ELF1,"1.04 fold enrichment (6-mer frequency, TF over GST control)"
same,binding signal,EHF,"1.08 fold enrichment (6-mer frequency, TF over GST control)"
same,binding signal,SPI1,"1.23 fold enrichment (6-mer frequency, TF over GST control)"
same,binding signal,FEV,"1.06 fold enrichment (6-mer frequency, TF over GST control)"
same,binding signal,ETV5,"1.02 fold enrichment (6-mer frequency, TF over GST control)"
same,binding signal,HSF1,"1.14 fold enrichment (6-mer frequency, TF over GST control)"
same,binding signal,SPIC,"1.11 fold enrichment (6-mer frequency, TF over GST control)"
same,binding signal,ELF4,"1.11 fold enrichment (6-mer frequency, TF over GST control)"
same,binding signal,ELK4,"1.08 fold enrichment (6-mer frequency, TF over GST control)"
same,binding signal,ETV2,"1.08 fold enrichment (6-mer frequency, TF over GST control)"
same,binding signal,ELF3,"1.08 fold enrichment (6-mer frequency, TF over GST control)"
same,binding signal,ETV1,"1.01 fold enrichment (6-mer frequency, TF over GST control)"
